Assay outcomes from PubChem BioAssay.
This is a sample that favours compounds with a hit; in the whole collection about 1.7% have one here.
CCHF vOTU inh: CCHFV vOTU protease inhibitors, primary screen, biochemical, Pep-AMC substrate, fluorescence; actives 0.55% (n = 370,000); inhibition, % at 11.5 µM; Crimean-Congo hemorrhagic fever virus L polyprotein viral ovarian tumor (vOTU) protease …; in the data active = inhibition above about 30%; also: 0% = vehicle wells with enzyme and 100% = no enzyme wells
SSB-PriA inh: inhibitors of Klebsiella pneumoniae PriA binding to SSB C-terminal tail, primary screen, biochemical, AlphaScreen; AlphaScreen SSBct-PriA binding, biotinylated peptide; inhibition, % at 33 µM; actives 0.6% (n = 430,000); in the data active = inhibition mostly above about 37%, no sharp cut-off; inactive = mostly below about 20%;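 also: plate controls were negative control peptide for no effect and reference peptide for full effect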
3CLpro inhibitor: SARS-CoV 3CLpro protease inhibitors, primary screen, biochemical, quenched FRET. Replicase polyprotein 1ab (Severe acute respiratory syndrome coronavirus), P0C6X7. AID 1706, 2009. recombinant SARS-CoV 3CLpro, quenched FRET peptide cleavage. actives 0.14% (n = 290,000). inhibition, % at 6 µM; in the data active = inhibition above about 12%
RecA intein inh: Mtb RecA intein splicing inhibitors, primary screen, biochemical, fluorescence, HTS. Protein RecA (Mycobacterium tuberculosis (strain ATCC 25618 / H37Rv)), P9WHJ3. cell-free RecA intein splicing. inhibition, % (test concentration not listed). actives 0.75% (n = 290,000). AID 2221, 2009; in the data active = inhibition above about 30%;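 also: 0% = vehicle wells and 100% = reference inhibitor control wells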
VHR inh abs: VHR1 phosphatase inhibitors, primary screen, biochemical, absorbance, uHTS. Dual specificity protein phosphatase 3 (Homo sapiens), P51452. recombinant VHR phosphatase, pNPP absorbance. inhibition, % at 13.3 µM. actives 0.52% (n = 290,000). AID 1654, 2009; in the data active = inhibition above about 50%
Target sequence (P51452 whole entry, looked up): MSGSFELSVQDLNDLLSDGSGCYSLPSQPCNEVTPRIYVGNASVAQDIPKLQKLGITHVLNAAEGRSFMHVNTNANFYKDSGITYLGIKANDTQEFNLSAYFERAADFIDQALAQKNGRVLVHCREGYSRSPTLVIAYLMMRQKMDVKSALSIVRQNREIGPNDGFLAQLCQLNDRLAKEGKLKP
* marks the source's active call; other numbers are inactive results; · = no result shown.

SMILES	CCHF vOTU inh	SSB-PriA inh	3CLpro inhibitor	RecA intein inh	VHR inh abs
COCCn1c(C)cc(C(=O)COc2ccc(C)nc2[N+](=O)[O-])c1C	8	47*	-1	-3	-1
Cc1ccc(C(O)=C2C(=O)C(=O)N(C)C2c2ccc(F)cc2)cc1 (centres undefined)	·	-14	·	·	·
CC(C)C[C@H](NC(=O)c1nc[nH]c1C(=O)NCC(=O)OCc1ccccc1)C(=O)OCc1ccccc1	27	8	2	5	24
COc1ccc(-c2nc(C#N)c(N3CCCCC3)o2)cc1OC	·	59*	·	·	·
C(=N\Nc1nc2ccccc2[nH]1)/c1c[nH]c2ccccc12	-5	·	1	22	5
CCOc1cc(/C=C2/C(=O)N(c3ccccc3)N=C2C)ccc1OC(=O)c1cccs1	·	-2	6	-11	25
COc1ccc(N=C2S/C(=C\c3ccc(N4CCOCC4)o3)C(=O)N2CCc2c[nH]c3ccccc23)cc1	·	·	9	3	13
CC(C)(C)c1[nH]nc2c1C(c1cccnc1)C(C#N)=C(N)O2 (centres undefined)	8	-13	-2	-2	22
Cc1ccc(OCCCC(=O)Nc2ccc3c(c2)OCO3)c(C)c1	·	36*	·	·	·
Cc1[nH]c2ccccc2c1CC#N	-6	-8	6	-1	-8
Cc1cccc(NC(=O)CSc2ccc(-c3ccccn3)nn2)c1	·	71*	·	·	·
CCOC(=O)N1CCN(C2=C(NS(=O)(=O)c3ccc(Br)cc3)C(=O)c3ccccc3C2=O)CC1	13	·	·	·	·
Cc1ccccc1OCC(=O)OCC(=O)c1ccc(OC(=O)c2ccccc2)cc1	4	67*	1	3	20
Cc1ccc(NC(=O)c2cc(NC(=O)/C=C\C(=O)O)ccc2N2CCCCC2)cc1	13	-4	0	48*	14
Cc1nnc2ccc(-c3ccc(NC(=O)COc4ccc(Cl)cc4)cc3)nn12	·	-10	·	·	·
c1ccc(Cn2ncc3ccccc32)cc1	-5	-18	2	3	33
COc1ccc(Cl)cc1NC(=O)Nc1cnn([C@H]2CCOC2)c1	·	-8	·	·	·
COc1cccc(CNCCc2c[nH]c3ccccc23)c1OCc1ccccc1	0	45*	1	6	60*
COc1ccc(C(=O)NCCc2ccc3c(c2)CCCN3C)c(OC)c1	·	62*	·	·	·
O=C1CCCN2N=C(SCC(=O)Nc3ccc(F)cc3)SC2=N1	·	5	·	·	·
CC(NC(=O)c1ccc2c(=O)nc3c(-c4cccc(F)c4)n[nH]n3c2c1)c1ccc(F)cc1 (centres undefined)	·	-11	·	·	·
CNC(=O)CSc1nc(-c2ccccc2)c(-c2ccccc2)o1	14	-3	5	0	14
C=CCNC(=O)C1CCN(c2ccc(S(=O)(=O)N3CCOCC3)cc2Cl)CC1	20	9	2	-2	16
N#Cc1c(N2CCCC(O)C2)nc(N)c2c(N)nc3c(c12)CC(=O)N3C12CC3CC(CC(C3)C1)C2 (centres undefined)	0	63*	2	30	63
CCC1CCCCN1CCCNC(=O)C1CCCN(c2ncnc3c2nc2n3CCCCC2)C1 (centres undefined)	-4	-1	-1	-1	57*
SMILES	CCHF vOTU inh	SSB-PriA inh	3CLpro inhibitor	RecA intein inh	VHR inh abs
C/C(=N/NC(=S)NCc1ccco1)c1cccc([N+](=O)[O-])c1	·	66*	·	·	·
COc1cccc(CNC(=O)Cc2csc(Nc3cc(OC)ccc3OC)n2)c1	·	22*	·	·	·
CC1(C(=O)Nc2nnc(C(C)(C)C)s2)Cc2ccccc2C(=O)O1 (centres undefined)	9	-14	2	0	53*
Cc1ccc(NC(=O)c2cnc(SCC(=O)NCC3CCCO3)n(C)c2=O)cc1C (centres undefined)	-6	6	·	51*	·
c1coc(-c2cnc3ccccc3n2)c1	-117	·	·	·	·
O=C(Nc1nc(-c2ccccn2)cs1)NC1CCCC1	·	130*	·	·	·
O=C(c1ccccc1F)N1CCN(c2ccc(-c3ccccn3)nn2)CC1	·	108*	·	·	·
COc1ccc(NC(=O)CN2CCN(c3nccn3-c3ccc(C)cc3)CC2)cc1OC	·	37*	·	·	·
O=C1CN(CC(=O)N2CCCCC2)c2ccccc2O1	15	11	0	5	19
Cc1noc(-c2ccc(N3CCC[C@H](C(=O)NCCc4cccs4)C3)nc2)n1	·	-5	·	·	·
CN(C)CCCN(C(=O)c1ccc(C(=O)c2ccccc2)cc1)c1nc2cc3c(cc2s1)OCO3	-1	44*	3	4	-5
O=C(NCCN1Cc2cc(Cl)ccc2OCC1=O)c1cnccn1	·	50*	·	·	·
O=C(CN1C(=O)CCC1=O)NCc1nn(C2CCCC2)c2c1CCCC2	·	-9	·	·	·
Cc1ccc(-n2nc(C)c(Sc3ccccc3[N+](=O)[O-])c2N)cc1	-3	39*	1	6	-3
Cc1ccc(OCCOC[C@@H](O)CN2CCN(CCN3C(=O)c4cccc5cccc(c45)C3=O)CC2)cc1C	·	36*	·	·	·
